Results taken from the supplement of paper PMC11001985.
Values without a mark were called inactive.

compound: C#CCNC(=O)CCSSCCC(=O)NCCc1ccc(C=O)c(C=O)c1; assay: lysine labeling ratio R10:1 (500 µM / 50 µM probe), SILAC-ABPP in living cells; higher = lower intrinsic lysine reactivity toward the probe, active = 2 or less; conditions: HeLa; probe concentrations 500 vs 50 µM
Protocol: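 Living HeLa cells (SILAC light/heavy) in PBS at room temperature were labeled with 50 µM versus 500 µM of the lysine-reactive, reductant-cleavable probe OPA-S-S-alkyne (SILAC labeling time not stated). Probe-modified peptides were CuAAC-biotinylated, captured on neutravidin and eluted with DTT/IAA, then quantified by LC-MS/MS. R = median peptide ratio per lysine (500/50 µM), combined over 3 forward and 3 reverse SILAC replicates. Ratios are capped at 20; R < 2 = hyper-reactive.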

Sequence of UniProt P19338 (P19338 whole entry): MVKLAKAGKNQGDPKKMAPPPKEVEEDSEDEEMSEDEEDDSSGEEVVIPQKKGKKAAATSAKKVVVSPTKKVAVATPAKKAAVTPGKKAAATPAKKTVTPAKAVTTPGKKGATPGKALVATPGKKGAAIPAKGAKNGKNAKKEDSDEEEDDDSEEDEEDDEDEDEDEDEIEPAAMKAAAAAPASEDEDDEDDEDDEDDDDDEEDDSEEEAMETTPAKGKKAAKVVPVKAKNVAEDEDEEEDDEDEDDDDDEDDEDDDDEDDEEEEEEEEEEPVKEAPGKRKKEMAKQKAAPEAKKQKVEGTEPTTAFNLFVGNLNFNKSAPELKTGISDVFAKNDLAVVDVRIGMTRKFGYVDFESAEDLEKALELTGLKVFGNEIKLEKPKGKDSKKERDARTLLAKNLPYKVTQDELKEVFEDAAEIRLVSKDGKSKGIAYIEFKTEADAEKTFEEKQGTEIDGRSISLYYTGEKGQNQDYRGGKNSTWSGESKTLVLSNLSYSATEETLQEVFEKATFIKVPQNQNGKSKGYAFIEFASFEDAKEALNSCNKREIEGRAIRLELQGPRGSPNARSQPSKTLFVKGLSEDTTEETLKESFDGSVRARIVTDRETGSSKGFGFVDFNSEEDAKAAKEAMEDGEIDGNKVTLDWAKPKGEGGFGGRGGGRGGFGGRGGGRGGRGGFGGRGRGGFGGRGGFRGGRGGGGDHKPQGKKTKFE
Sequence of UniProt P35579 (P35579 whole entry): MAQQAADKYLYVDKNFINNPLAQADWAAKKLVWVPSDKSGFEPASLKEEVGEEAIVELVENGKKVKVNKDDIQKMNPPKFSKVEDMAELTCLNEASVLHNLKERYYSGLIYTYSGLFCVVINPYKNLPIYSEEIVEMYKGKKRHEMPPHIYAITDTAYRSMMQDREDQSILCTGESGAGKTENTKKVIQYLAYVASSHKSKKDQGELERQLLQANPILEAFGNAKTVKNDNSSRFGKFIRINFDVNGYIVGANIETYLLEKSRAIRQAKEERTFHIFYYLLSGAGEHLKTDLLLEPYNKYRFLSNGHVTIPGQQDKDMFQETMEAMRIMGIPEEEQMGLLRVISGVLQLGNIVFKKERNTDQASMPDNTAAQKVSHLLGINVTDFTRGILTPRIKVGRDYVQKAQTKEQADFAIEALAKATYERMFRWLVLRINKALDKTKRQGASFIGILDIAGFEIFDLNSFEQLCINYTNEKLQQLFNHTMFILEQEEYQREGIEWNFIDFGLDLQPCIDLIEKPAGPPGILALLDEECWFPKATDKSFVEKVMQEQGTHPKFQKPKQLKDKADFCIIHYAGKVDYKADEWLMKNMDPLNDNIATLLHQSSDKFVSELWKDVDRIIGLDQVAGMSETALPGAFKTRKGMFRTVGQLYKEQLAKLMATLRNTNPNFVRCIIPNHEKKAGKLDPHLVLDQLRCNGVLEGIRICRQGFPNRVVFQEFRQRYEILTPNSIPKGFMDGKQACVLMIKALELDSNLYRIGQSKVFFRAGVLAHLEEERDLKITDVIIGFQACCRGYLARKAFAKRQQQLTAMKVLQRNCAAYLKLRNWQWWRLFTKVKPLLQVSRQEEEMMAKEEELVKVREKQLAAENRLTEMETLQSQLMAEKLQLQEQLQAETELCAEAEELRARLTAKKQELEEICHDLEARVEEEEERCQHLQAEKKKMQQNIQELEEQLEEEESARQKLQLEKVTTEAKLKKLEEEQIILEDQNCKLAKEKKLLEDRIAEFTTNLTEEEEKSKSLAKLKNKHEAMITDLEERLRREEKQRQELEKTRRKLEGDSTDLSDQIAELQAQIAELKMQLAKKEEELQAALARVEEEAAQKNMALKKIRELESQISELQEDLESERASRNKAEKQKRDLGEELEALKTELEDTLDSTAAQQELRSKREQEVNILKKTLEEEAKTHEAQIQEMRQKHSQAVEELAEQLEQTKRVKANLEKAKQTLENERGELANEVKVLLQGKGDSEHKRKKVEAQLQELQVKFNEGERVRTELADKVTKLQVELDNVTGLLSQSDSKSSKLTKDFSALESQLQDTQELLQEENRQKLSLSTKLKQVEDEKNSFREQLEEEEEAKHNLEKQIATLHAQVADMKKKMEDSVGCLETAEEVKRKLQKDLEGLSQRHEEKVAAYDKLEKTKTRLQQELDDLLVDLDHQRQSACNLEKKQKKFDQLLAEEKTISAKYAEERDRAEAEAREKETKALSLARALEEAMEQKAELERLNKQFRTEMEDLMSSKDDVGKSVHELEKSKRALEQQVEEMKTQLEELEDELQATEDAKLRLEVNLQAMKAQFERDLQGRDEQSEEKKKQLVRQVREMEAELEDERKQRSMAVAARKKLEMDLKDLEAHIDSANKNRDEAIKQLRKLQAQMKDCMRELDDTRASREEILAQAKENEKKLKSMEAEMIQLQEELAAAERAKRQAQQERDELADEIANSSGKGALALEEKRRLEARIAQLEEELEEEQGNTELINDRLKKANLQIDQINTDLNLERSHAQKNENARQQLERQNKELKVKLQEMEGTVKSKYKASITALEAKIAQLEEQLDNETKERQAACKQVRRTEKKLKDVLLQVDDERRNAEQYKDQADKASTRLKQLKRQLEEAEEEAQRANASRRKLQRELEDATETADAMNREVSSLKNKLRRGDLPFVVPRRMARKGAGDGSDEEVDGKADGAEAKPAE
Sequence of UniProt P17844 (P17844 whole entry): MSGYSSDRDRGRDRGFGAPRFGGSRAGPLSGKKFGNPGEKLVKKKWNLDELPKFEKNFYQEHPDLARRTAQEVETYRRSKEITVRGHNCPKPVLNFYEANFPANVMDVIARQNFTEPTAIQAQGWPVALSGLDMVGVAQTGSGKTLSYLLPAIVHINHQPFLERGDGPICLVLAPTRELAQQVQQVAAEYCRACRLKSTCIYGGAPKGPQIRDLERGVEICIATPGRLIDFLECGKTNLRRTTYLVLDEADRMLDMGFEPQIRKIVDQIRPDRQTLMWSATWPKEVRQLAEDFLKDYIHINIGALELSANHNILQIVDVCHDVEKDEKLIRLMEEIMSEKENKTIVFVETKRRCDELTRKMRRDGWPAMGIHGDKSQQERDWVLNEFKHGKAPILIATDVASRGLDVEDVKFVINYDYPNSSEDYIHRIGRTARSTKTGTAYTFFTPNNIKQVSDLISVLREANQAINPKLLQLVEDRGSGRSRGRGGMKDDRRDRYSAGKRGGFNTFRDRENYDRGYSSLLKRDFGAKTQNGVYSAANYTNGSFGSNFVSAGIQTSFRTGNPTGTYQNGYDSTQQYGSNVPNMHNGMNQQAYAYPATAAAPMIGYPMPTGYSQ
Sequence of UniProt P04899 (P04899 whole entry): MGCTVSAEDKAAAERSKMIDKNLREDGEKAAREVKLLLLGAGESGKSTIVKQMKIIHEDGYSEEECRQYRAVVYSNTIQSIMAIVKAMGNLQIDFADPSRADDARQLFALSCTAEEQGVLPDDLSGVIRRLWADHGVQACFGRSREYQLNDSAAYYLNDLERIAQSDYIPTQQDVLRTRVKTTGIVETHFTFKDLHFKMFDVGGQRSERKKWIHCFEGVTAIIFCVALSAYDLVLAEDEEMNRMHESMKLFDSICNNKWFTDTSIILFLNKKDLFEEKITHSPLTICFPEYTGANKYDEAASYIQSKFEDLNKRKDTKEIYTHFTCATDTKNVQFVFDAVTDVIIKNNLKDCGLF
Sequence of UniProt P22234 (P22234 whole entry): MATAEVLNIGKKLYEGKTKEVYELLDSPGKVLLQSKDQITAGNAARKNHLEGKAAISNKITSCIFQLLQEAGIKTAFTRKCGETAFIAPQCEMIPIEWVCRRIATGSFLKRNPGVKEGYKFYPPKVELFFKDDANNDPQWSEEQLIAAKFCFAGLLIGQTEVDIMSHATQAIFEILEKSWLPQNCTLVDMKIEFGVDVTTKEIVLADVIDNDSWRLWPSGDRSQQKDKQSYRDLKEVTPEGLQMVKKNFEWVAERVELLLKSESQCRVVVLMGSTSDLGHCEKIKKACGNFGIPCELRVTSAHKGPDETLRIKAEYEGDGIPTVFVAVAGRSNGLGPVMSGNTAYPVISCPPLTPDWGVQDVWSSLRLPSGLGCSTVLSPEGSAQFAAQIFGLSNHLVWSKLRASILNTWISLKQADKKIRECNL
Sequence of UniProt Q8WUM4 (Q8WUM4 whole entry): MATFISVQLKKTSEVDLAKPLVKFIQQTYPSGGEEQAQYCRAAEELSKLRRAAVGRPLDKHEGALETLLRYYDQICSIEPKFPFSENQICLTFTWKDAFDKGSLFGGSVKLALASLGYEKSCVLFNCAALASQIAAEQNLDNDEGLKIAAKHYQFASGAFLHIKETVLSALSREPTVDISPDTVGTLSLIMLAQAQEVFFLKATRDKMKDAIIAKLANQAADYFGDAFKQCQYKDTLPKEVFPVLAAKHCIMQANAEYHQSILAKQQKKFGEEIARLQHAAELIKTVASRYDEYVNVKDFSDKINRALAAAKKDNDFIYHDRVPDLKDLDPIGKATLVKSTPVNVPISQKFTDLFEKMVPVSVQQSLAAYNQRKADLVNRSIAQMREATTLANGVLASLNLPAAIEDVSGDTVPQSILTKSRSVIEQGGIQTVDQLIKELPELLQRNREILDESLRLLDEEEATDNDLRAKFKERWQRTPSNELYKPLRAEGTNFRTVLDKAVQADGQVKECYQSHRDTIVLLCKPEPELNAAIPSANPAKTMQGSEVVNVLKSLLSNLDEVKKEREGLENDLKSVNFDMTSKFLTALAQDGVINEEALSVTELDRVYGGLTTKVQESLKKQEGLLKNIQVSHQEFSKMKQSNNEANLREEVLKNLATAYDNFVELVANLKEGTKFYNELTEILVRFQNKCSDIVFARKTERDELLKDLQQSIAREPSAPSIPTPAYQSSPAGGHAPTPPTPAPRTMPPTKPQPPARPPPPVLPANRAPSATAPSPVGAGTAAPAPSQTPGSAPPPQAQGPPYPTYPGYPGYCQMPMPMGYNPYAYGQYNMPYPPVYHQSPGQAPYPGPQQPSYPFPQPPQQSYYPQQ
Sequence of UniProt P09382 (P09382 whole entry): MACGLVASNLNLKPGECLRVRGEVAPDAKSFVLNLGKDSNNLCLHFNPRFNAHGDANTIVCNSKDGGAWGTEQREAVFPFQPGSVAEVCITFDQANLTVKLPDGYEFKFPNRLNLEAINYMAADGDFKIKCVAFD

Target | lysine labeling ratio R10:1
XRCC6 (lysine site: K129) (UniProt P12956) | 1.62 (active)
ITGA3 (lysine site: K895) (UniProt P26006) | 2.18
ENG (lysine site: K513) (UniProt P17813) | 4.09
SPTAN1 (lysine site: K1334) (UniProt Q13813) | 3.63
UniProt P46781 (lysine site: K52) | 2.39
RAB13 (lysine site: K107) (UniProt P51153) | 0.523 (active)
SLC44A2 (lysine site: K62) (UniProt Q8IWA5) | 2.64
DSG2 (lysine site: K141) (UniProt Q14126) | 4.68
NCL (lysine site: K467) (UniProt P19338) | 0.565 (active)
NCL (lysine site: K449) (UniProt P19338) | 0.805 (active)
LAMB1 (lysine site: K1778) (UniProt P07942) | 1.01 (active)
F11R (lysine site: K178) (UniProt Q9Y624) | 5.39
PDCD6IP (lysine site: K374) (UniProt Q8WUM4) | 5.72
GNAI2 (lysine site: K313) (UniProt P04899) | 1.06 (active)
ANXA2 (lysine site: K49) (UniProt P07355) | 3.95
UniProt Q15149 (lysine site: K1659) | 6.06
UniProt Q9UII2 (lysine site: K90) | 6.67
UniProt P59998 (lysine site: K44) | 7.73
PAICS (lysine site: K304) (UniProt P22234) | 4.39
RER1 (lysine site: K181) (UniProt O15258) | 7.46

Target | lysine labeling ratio R10:1
UniProt P16144 (lysine site: K46) | 10.1
UniProt Q15149 (lysine site: K1552) | 2.31
FAT4 (lysine site: K1809) (UniProt Q6V0I7) | 1.9 (active)
MAP4 (lysine site: K946) (UniProt P27816) | 1.95 (active)
CCT3 (lysine site: K203) (UniProt P49368) | 4.58
MYH9 (lysine site: K1828) (UniProt P35579) | 2.77
EDIL3 (lysine site: K157) (UniProt O43854) | 3.03
GPC1 (lysine site: K383) (UniProt P35052) | 1.73 (active)
EEF1G (lysine site: K132) (UniProt P26641) | 1.81 (active)
UniProt Q9UHN6 (lysine site: K278) | 3.15
LRP6 (lysine site: K1053) (UniProt O75581) | 2.76
CD55 (lysine site: K160) (UniProt P08174) | 1.09 (active)
DDX5 (lysine site: K80) (UniProt P17844) | 3.64
P4HB (lysine site: K71) (UniProt P07237) | 7.22
NUMA1 (lysine site: K1024) (UniProt Q14980) | 1.17 (active)
KRT18 (lysine site: K372) (UniProt P05783) | 2.29
UniProt P61978 (lysine site: K405) | 6.82
TXNRD1 (lysine site: K405) (UniProt Q16881) | 5.51
UniProt P62277 (lysine site: K43) | 7.76
LGALS1 (lysine site: K108) (UniProt P09382) | 1.62 (active)
